Several values for one entry are separate records, joined by “and”; a condition that tells them apart may be missing. Identical values can stand only once. The whole screen tested about 5,500 compounds, of which about 2,000 (36%) were called active. About 18% were inconclusive and are not listed. Rule as the data show it: active = normalized growth mostly below about 0.91 (no sharp cut-off); inconclusive = no clear call, values can overlap the other calls; inactive = mostly above about 0.92. The list shows a part of the results.
Experiment: chemical genetic growth profiling, strain panel (AID 1159580);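 also: tested at 20 µM; growth read once vehicle control cultures reached saturation at 30 °C; 1 = growth at the plate median or of vehicle wells; lower values mean less growth of the strain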
Conditions: S. cerevisiae deletion strains, growth OD

Measured: normalized growth

COc1cc(NS(=O)(=O)c2ccc(N)cc2)nc(OC)n1
inactive: locus YAL021C, strain ccr4, active compounds read low 0.976 | locus YAL026C, strain drs2, active compounds read low 0.982 | locus YAL030W, strain snc1, active compounds read low 0.976 | locus YBL061C, strain skt5, active compounds read low 0.97 | locus YBR009C, strain hhf1, active compounds read low 0.977 | locus YBR021W, strain FUR4, active compounds read low 0.983 | locus YBR023C, strain chs3, active compounds read low 0.977 | locus YBR171W, strain sec66, active compounds read low 0.968 | locus YBR229C, strain ROT2, active compounds read low 0.987 | locus YBR231C, strain swc5, active compounds read low 0.971 | locus YBR279W, strain paf1, active compounds read low 0.961 | locus YCL011C, strain gbp2, active compounds read low 0.986 | locus YCL016C, strain dcc1, active compounds read low 0.978 | locus YCL029C, strain bik1, active compounds read low 0.978 | locus YCL061C, strain MRC1, active compounds read low 0.97 | locus YCL069W, strain vba3, active compounds read low 0.985 | locus YCR088W, strain abp1, active compounds read low 0.962 | locus YDL005C, strain med2, active compounds read low 0.979 | locus YDL035C, strain GPR1, active compounds read low 0.976 | locus YDL040C, strain nat1, active compounds read low 0.963 | locus YDL074C, strain BRE1, active compounds read low 0.995 | locus YDL101C, strain DUN1, active compounds read low 0.985 | locus YDL134C, strain PPH21, active compounds read low 0.968 | locus YDL185W, strain tfp1, active compounds read low 0.982 | locus YDL192W, strain arf1, active compounds read low 0.984 | locus YDR001C, strain nth1, active compounds read low 0.978 | locus YDR069C, strain doa4, active compounds read low 0.957 | locus YDR101C, strain arx1, active compounds read low 0.999 | locus YDR137W, strain rgp1, active compounds read low 0.984 | locus YDR150W, strain NUM1, active compounds read low 0.999 | locus YDR159W, strain sac3, active compounds read low 0.933 | locus YDR162C, strain NBP2, active compounds read low 0.98 | locus YDR195W, strain ref2 0.942 | locus YDR297W, strain sur2, active compounds read low 0.983 | locus YDR318W, strain mcm21, active compounds read low 0.989 | locus YDR334W, strain swr1, active compounds read low 0.974 | locus YDR335W, strain msn5, active compounds read low 0.981 | locus YDR388W, active compounds read low 0.977 | locus YDR392W, strain spt3, active compounds read low 0.984 | locus YDR502C, strain sam2, active compounds read low 0.98 | locus YEL003W, strain gim4, active compounds read low 0.991 | locus YEL037C, strain rad23, active compounds read low 0.965 | locus YEL061C, strain CIN8 (second series), active compounds read low 0.986 | locus YEL061C, strain CIN8, active compounds read low 1 | locus YER015W, strain faa2, active compounds read low 0.99 | locus YER016W, strain bim1, active compounds read low 0.988 | locus YER110C, active compounds read low 0.972 | locus YER111C, strain swi4, active compounds read low 0.973 | locus YER155C, strain BEM2 (second series), active compounds read low 0.95 | locus YER155C, strain BEM2, active compounds read low 0.996 | locus YER167W, strain BCK2, active compounds read low 0.977 | locus YFR010W, strain ubp6, active compounds read low 0.976 | locus YGL078C, strain dbp3, active compounds read low 0.985 | locus YGL086W, strain mad1, active compounds read low 0.997 | locus YGL167C, strain pmr1, active compounds read low 0.976 | locus YGL173C, strain kem1, active compounds read low 0.951 | locus YGL227W, strain vid30, active compounds read low 0.97 | locus YGL240W, strain doc1, active compounds read low 0.97 | locus YGL248W, strain PDE1, active compounds read low 1.01 | locus YGL253W, strain hxk2, active compounds read low 0.977 | locus YGR078C, strain PAC10, active compounds read low 1.01 | locus YGR135W, strain pre9, active compounds read low 0.979 | locus YGR229C, strain SMI1, active compounds read low 0.982 | locus YGR252W, strain gcn5, active compounds read low 1.03 | locus YHR013C, strain ard1, active compounds read low 0.988 | locus YHR027C, strain rpn1, active compounds read low 0.981 | locus YHR030C, strain SLT2, active compounds read low 0.986 and 0.975 | locus YHR079C, strain IRE1 (second series), active compounds read low 0.991 | locus YHR079C, strain IRE1, active compounds read low 0.978 | locus YHR094C, strain hxt1, active compounds read low 0.98 | locus YHR129C, strain ARP1, active compounds read low 0.985 | locus YHR142W, strain chs7, active compounds read low 0.969 | locus YHR200W, strain rpn10, active compounds read low 0.993 | locus YIL066C, strain RNR3, active compounds read low 0.982 | locus YIL073C, strain SPO22, active compounds read low 0.87 | locus YIL125W, strain kgd1, active compounds read low 0.994 | locus YIR030C, strain dcg1, active compounds read low 0.997 | locus YJL092W, strain hpr5, active compounds read low 0.982 | locus YJL095W, strain BCK1 (second series), active compounds read low 0.963 | locus YJL095W, strain BCK1, active compounds read low 1.03 and 0.977 | locus YJL115W, strain asf1, active compounds read low 0.966 | locus YJL129C, strain trk1, active compounds read low 0.969 | locus YJL134W, strain LCB3, active compounds read low 0.986 | locus YJL154C, strain vps35, active compounds read low 0.965 | locus YJL164C, strain tpk1, active compounds read low 1 | locus YJL166W, strain qcr8, active compounds read low 0.978 | locus YJL168C, strain set2, active compounds read low 0.989 | locus YJL187C, strain SWE1 (second series), active compounds read low 0.994 | locus YJL187C, strain SWE1, active compounds read low 0.976 | locus YJR043C, strain POL32, active compounds read low 0.982
